From PubChem BioAssay (NCATS)
Inconclusive results are not listed. Active and inactive are the calls of the source. Unless noted, calls follow the shape of the dose curve; as a rule, active = well fitted curve in the direction sought with a large enough effect; inconclusive = small, poorly fitted or top-dose-only effect, or another doubt; inactive = no such curve, though single readings can be large; an effect the other way counts as inactive or inconclusive.

Tests used:
[1] = molecular target: Lysosomal acid glucosylceramidase (Homo sapiens) (UniProt P04062); assay: Glucocerebrosidase-p2 (AID 348; in the data active = potency below about 10 µM; also: potency is read from the fitted curve at half-maximal effect); settings: purified GBA, blue fluorogenic substrate, 40 min
Sequence of Lysosomal acid glucosylceramidase (Homo sapiens) (P04062 whole entry, looked up): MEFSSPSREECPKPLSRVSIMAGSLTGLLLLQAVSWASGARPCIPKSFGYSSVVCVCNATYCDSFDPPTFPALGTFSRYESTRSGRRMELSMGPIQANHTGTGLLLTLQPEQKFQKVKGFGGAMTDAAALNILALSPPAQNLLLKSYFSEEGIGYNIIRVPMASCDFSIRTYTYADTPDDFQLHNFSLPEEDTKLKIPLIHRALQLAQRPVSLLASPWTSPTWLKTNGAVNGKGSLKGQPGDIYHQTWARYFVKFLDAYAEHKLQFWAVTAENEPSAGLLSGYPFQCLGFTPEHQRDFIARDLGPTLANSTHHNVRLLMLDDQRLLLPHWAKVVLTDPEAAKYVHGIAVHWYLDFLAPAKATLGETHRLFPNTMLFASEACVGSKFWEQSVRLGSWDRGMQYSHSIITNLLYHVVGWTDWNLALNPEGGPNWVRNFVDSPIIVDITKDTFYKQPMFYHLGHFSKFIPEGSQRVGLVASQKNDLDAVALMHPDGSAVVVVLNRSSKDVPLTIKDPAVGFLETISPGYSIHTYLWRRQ
Method in brief: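 Compounds titrated from 0.6 nM upwards against 0.2 nM enzyme in pH 5.9 citric acid/KH2PO4, taurocholate, tween-20; blue fluorogenic substrate 80 uM, 40 min room temperature, stopped and read Ex 365/Em 440 for AC50.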

[2] = AP1 Signaling Pathway (AID 357; active = well fitted curve in either direction with a large enough effect, not every such curve was filed as active;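 also: ME-180 reporter cells stimulated with EGF at its EC50 level; % is scaled to controls: 0 for no effect and ±100 for the full control effect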); settings: ME-180 AP-1-bla reporter, EGF-induced, beta-lactamase ratio, 5 h; at 7.69 µM (top of the series) unless noted
Method in brief: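 Modulation of EGF-driven AP-1 transcription was assessed with a beta-lactamase reporter in ME-180 cells. Compound and EC50 EGF were co-incubated 5 hours at 37 °C before 2.5-hour CCF4 loading at room temperature and dual-emission reading.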

[3] = molecular target: Cytochrome P450 1A2 (Homo sapiens) (UniProt P05177); assay: p450-cyp1a2 (AID 410; calls by dose curve; also: potency is read from the fitted curve at half-maximal effect); settings: recombinant CYP1A2, luciferin-ME demethylation, luminescence; series mostly up to 57 µM
Sequence of Cytochrome P450 1A2 (Homo sapiens) (P05177 whole entry, looked up): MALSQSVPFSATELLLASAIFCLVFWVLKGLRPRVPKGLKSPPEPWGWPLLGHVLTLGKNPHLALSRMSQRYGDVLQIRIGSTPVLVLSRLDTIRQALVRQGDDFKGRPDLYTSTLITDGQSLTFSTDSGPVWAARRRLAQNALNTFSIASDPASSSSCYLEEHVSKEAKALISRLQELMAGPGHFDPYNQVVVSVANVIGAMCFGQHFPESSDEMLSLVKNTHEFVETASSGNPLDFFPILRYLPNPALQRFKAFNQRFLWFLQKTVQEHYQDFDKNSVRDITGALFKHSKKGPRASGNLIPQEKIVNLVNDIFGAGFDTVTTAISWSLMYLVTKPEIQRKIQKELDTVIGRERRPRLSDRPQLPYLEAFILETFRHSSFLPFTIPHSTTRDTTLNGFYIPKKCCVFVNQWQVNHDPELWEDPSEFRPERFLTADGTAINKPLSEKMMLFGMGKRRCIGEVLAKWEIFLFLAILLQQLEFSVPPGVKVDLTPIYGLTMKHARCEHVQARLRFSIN
Method in brief: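 20nM CYP1A2 with 100uM Luciferin-ME (at Km) in 100mM KPO4; compound preincubated 10 min, NADPH regeneration added, 60 min at room temperature. Luciferin quantified by luminescence after detection reagent; normalized to 57 uM furafylline.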

[4] = Stat Signaling Pathway (AID 446; active = well fitted curve in either direction with a large enough effect, not every such curve was filed as active;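 also: ME-180 cervical cancer cells given 40 pM IL-6 alongside compound; SIE-controlled beta-lactamase reporter measured as 460/530 nm FRET emission ratio; % is scaled to controls: 0 for no effect and ±100 for the full control effect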); settings: ME-180 (cervical carcinoma) SIE beta-lactamase reporter, IL-6 stimulated, 5 h; at 7.69 µM (top of the series) unless noted
Method in brief: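 IL-6/STAT signaling read in ME-180 cells via an SIE beta-lactamase reporter. Stimulus was 40 pM IL-6 (its AC50) for 5 hrs, so both activation and inhibition register.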

[5] = molecular target: Glucocorticoid receptor (Homo sapiens) (UniProt P04150); assay: GR-GFP Redistribution (AID 450;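 active = compounds whose dose series gives a full or clear partial fitted curve of increased nuclear translocation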; also: potency is read from the fitted curve at half-maximal effect); settings: U2OS GR-GFP nuclear translocation, laser cytometry, 2 h
Sequence of Glucocorticoid receptor (Homo sapiens) (P04150 whole entry, looked up, the tested form may be a part): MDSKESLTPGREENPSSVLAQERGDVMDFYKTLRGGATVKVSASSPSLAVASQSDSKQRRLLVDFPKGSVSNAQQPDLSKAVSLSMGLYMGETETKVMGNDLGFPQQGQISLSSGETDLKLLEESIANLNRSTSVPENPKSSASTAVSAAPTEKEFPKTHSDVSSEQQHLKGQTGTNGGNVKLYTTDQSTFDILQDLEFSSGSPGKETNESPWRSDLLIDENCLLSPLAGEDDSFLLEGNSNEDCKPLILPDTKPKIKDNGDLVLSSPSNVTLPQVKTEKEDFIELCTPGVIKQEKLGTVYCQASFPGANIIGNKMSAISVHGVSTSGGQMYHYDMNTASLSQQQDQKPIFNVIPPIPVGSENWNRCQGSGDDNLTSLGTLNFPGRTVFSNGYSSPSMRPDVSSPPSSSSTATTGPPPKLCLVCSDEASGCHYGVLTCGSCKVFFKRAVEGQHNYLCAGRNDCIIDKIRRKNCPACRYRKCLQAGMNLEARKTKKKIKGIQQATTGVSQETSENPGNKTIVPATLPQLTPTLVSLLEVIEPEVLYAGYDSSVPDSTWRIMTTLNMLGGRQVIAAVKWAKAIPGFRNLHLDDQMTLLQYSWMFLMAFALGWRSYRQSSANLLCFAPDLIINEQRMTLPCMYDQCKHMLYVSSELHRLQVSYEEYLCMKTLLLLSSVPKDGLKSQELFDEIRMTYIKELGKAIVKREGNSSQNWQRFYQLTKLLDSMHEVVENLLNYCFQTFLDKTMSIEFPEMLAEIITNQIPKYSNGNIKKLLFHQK

[6] = molecular target: Glucocorticoid receptor (Homo sapiens) (UniProt P04150); assay: GR-EFC Redistribution (AID 451; calls by dose curve; also: potency is read from the fitted curve at half-maximal effect); settings: CHO-K1 GR-EFC translocation, beta-gal luminescence, 2 h
Method in brief: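 CHO-K1 cells stably expressing nuclear-localized β-gal enzyme acceptor and GR fused C-terminally to the enzyme donor fragment; ligand-driven nuclear translocation restores β-gal by complementation. Compounds titrated up to 46 uM final, 2 h at 37 °C; luminescence read.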

[7] = molecular target: Mitogen-activated protein kinase 10 (Mus musculus) (UniProt Q61831); assay: JNK3 AlphaScreen Assay (AID 530; active = well fitted curve in either direction with a large enough effect, not every such curve was filed as active;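 also: kinase came from lysate of stimulated human HepG2 cells; signal reports phosphorylation of biotinylated GST-cJun 1-79 at Ser73 with 10 µM ATP; % is scaled to controls: 0 for no effect and ±100 for the full control effect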); settings: JNK3 lysate, c-Jun phosphorylation; series mostly up to 57.1 µM
Method in brief: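 Inhibitors reduce antibody binding to phosphorylated biotin-cJun, lowering AlphaScreen luminescence. Lysates from HepG2 cells pre-activated by IL-1beta plus TNF-alpha supplied JNK3; compounds were titrated.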

[8] = molecular target: Cytochrome P450 3A4 (Homo sapiens) (UniProt P08684); assay: qHTS Assay for Inhibitors and Substrates of Cytochrome P450 3A4 (AID 884); settings: recombinant CYP3A4, Luciferin-PPXE luminescence; series mostly up to 57.1 µM; also: potency is read from the fitted curve at half-maximal effect; nearly all actives have a fitted effect of over 50% in size
Sequence of Cytochrome P450 3A4 (Homo sapiens) (P08684 whole entry, looked up): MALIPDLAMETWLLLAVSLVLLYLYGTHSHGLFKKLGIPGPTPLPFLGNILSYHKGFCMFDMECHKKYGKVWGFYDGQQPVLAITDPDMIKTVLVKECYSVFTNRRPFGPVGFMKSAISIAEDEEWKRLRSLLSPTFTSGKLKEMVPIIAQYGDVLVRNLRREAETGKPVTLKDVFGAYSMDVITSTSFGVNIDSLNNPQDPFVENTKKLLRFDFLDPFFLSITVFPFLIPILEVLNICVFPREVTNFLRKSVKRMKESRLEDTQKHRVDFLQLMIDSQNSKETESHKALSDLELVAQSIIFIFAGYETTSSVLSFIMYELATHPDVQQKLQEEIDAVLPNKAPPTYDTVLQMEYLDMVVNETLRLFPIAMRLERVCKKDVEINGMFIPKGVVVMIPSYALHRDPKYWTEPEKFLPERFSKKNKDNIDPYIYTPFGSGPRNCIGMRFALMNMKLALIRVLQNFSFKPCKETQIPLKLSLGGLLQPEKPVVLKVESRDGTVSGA
Method in brief: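 20 nM human CYP3A4 with 25 uM Luciferin-PPXE (at KM) in 200 mM KPO4, preincubated 10 min with compound; NADPH regeneration started a 60 min RT reaction. Luciferin detected by luminescence, normalized to 57 uM ketoconazole as full inhibition.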

[9] = molecular target: Cytochrome P450 3A4 (Homo sapiens) (UniProt P08684); assay: qHTS Assay for Activators of Cytochrome P450 3A4 (AID 885); settings: recombinant CYP3A4, Luciferin-PPXE luminescence, 60 min; series mostly up to 57.1 µM; also: nearly all actives have a fitted effect of over 65% in size
Method in brief: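 Quantitative HTS format: compounds preincubated with 20nM human CYP3A4 and Luciferin-PPXE substrate at KM, reaction started by NADPH regeneration, stopped after 60 min, luciferase luminescence read 20 min later.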

[10] = molecular target: Cytochrome P450 2C19 (Homo sapiens) (UniProt P33261); assay: qHTS Assay for Inhibitors and Substrates of Cytochrome P450 2C19 (AID 899); settings: recombinant CYP2C19, luciferin-H EGE luminescence; series mostly up to 57.1 µM; also: potency is read from the fitted curve at half-maximal effect; nearly all actives have a fitted effect of over 60% in size
Sequence of Cytochrome P450 2C19 (Homo sapiens) (P33261 whole entry, looked up): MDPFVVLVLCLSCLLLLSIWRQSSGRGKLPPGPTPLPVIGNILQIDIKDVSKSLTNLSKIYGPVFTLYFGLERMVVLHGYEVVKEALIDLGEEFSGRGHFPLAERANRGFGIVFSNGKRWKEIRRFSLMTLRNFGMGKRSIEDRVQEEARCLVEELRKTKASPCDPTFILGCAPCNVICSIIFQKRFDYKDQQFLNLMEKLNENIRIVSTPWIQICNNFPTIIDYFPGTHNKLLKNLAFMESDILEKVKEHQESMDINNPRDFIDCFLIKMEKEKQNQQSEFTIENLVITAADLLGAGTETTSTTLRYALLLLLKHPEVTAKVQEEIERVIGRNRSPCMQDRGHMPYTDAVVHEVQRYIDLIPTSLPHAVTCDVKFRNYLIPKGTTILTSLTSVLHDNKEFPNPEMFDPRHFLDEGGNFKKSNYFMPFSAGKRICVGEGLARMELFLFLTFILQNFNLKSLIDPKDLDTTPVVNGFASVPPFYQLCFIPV
Method in brief: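 In 50mM KPO4, the reaction held 5nM enzyme and KM-level (10uM) Luciferin-H EGE; it ran 60 min at 37C after NADPH regeneration and a 10 min compound preincubation. Luminescence values were scaled to 57uM ketoconazole as complete inhibition.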

[11] = qHTS Assay for Lipid Storage Modulators (AID 1519; calls by dose curve); settings: Drosophila S3 cells, BODIPY lipid droplet/cell ratio, laser cytometry, cells loaded with oleic acid; for activity change, negative = inhibition: at 57.5 µM (top of the series)
Method in brief: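 Cells seeded at 5,000 per well were treated with compounds over a concentration series and loaded with oleic acid (400 uM, as added). Lipid droplet fluorescence (488 nm excitation, 500-530 nm channel) was read by laser-scanning cytometry and normalized to 20 uM Triacsin C.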

[12] = molecular target: Dual specificity protein kinase CLK4 (Homo sapiens) (UniProt Q9HAZ1); assay: qHTS Assay for Inhibitors of CDC-like Kinase 4 (Kinase-Glo Assay) (AID 1770); settings: recombinant Clk4, Kinase-Glo ATP depletion luminescence; series mostly up to 66.7 µM; also: % is scaled to controls: 0 for no effect and ±100 for the full control effect; nearly all actives have a fitted effect of over 65% in size
Sequence of Dual specificity protein kinase CLK4 (Homo sapiens) (Q9HAZ1 whole entry, looked up): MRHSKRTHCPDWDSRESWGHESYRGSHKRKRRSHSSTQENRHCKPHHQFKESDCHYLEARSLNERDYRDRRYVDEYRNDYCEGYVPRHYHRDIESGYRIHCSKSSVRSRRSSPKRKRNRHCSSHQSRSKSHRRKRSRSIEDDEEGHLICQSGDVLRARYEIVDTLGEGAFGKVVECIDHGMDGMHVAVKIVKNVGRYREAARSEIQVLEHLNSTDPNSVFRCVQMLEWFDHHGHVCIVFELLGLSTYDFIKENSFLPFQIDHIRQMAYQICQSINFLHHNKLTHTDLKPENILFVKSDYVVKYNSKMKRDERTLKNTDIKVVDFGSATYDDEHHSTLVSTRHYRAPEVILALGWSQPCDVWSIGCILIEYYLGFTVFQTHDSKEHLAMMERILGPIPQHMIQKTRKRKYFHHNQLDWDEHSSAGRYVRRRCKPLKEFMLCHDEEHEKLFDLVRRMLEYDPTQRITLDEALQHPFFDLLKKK
Method in brief: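 Clk4 25 nM, RS peptide 100 uM, ATP 1 uM, pH 7.5 Tris, 10 mM MgCl2, 2.5 mM DTT; 4.5 h RT; ATP depletion read by Kinase-Glo luminescence.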

[13] = molecular target: Dual specificity protein kinase CLK4 (Homo sapiens) (UniProt Q9HAZ1); assay: qHTS Assay for Inhibitors of CDC-like Kinase 4 (ADP-Glo Assay) (AID 1771); settings: recombinant CLK4, ADP-Glo luminescence; series mostly up to 80 µM; also: % is scaled to controls: 0 for no effect and ±100 for the full control effect; nearly all actives have a fitted effect of over 70% in size
Method in brief: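 25 nM Clk4 with 100 uM RS repeat peptide and 1 uM ATP (final) in buffer with 2 mM MgCl2, 0.5 mM EGTA, 2.5 mM DTT, 0.01% Triton X-100; 1 h at room temperature; ADP-Glo luminescence for ADP formed.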

[14] = molecular target: Dual specificity protein kinase CLK4 (Homo sapiens) (UniProt Q9HAZ1); assay: qHTS Assay for Inhibitors of CDC-like Kinase 4 (ADP-FP Assay) (AID 1795); settings: Transcreener ADP fluorescence polarization; series mostly up to 50 µM;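 also: recombinant human CLK4 phosphorylating RS repeat peptide at 1 µM ATP; % is scaled to controls: 0 for no effect and ±100 for the full control effect; nearly all actives have a fitted effect of over 60% in size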
Method in brief: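 Kinase activity was followed as ADP output, converted from fluorescence polarization with a calibration curve. Reactions ran one hour at low ATP (1 uM) with RS peptide substrate.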

[15] = molecular target: Ubiquitin carboxyl-terminal hydrolase 1 (Homo sapiens) (UniProt O94782); assay: Inhibitors of USP1/UAF1: Pilot qHTS (AID 504865); settings: purified USP1/UAF1, Ub-rhodamine cleavage fluorescence; series mostly up to 54.9 µM;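 also: rhodamine fluorescence freed from ubiquitin-rhodamine substrate followed over time; top concentration of the series differs between compounds; % is scaled to controls: 0 for no effect and ±100 for the full control effect; nearly all actives have a fitted effect of over 35% in size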
Sequence of Ubiquitin carboxyl-terminal hydrolase 1 (Homo sapiens) (O94782 whole entry, looked up): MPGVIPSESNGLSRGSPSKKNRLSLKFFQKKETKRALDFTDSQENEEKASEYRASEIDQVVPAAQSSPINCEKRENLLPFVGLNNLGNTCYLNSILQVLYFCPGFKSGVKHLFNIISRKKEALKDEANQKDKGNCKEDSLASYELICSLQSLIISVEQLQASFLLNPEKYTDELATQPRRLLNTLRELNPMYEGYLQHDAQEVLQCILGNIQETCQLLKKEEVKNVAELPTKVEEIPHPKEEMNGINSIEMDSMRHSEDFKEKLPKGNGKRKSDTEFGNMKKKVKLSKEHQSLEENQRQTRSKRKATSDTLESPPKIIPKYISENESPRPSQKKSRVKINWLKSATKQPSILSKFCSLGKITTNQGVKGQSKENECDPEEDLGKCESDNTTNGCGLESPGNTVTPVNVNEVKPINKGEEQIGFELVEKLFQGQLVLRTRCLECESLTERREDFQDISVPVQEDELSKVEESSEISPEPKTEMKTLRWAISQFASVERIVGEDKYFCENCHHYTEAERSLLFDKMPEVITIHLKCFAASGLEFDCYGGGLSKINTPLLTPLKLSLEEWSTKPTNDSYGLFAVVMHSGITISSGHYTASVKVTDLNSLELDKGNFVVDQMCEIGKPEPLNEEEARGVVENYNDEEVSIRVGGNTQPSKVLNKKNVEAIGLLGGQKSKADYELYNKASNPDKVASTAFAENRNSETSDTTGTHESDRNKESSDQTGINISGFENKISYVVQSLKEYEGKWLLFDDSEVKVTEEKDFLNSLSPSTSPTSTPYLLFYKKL
Method in brief: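 Enzyme-free wells gave the negative control, while test wells held 1nM USP1/UAF1 preincubated with compound for 15 min at room temperature. Ub-Rho at 150nM final started the reaction, and fluorescence at 480/540 nm was recorded kinetically.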

[16] = Primary qHTS for small molecule stabilizers of the endoplasmic reticulum resident proteome: Secreted ER Calcium Modulated Protein (SERCaMP) assay (AID 1508630); settings: SH-SY5Y GLuc-SERCaMP (Gaussia luciferase released on ER calcium loss) secretion, thapsigargin, luminescence; series mostly up to 38.4 µM; also: % is scaled to controls: 0 for no effect and ±100 for the full control effect
Method in brief: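 GLuc-SERCaMP-expressing SH-SY5Y cells, pretreated 16 h with compound, are challenged with thapsigargin to empty ER calcium stores; after 4 h, coelenterazine is added directly to the medium and luminescence is imaged.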

[17] = NFAT Signaling Pathway (AID 444; active = well fitted curve in either direction with a large enough effect, not every such curve was filed as active); settings: Jurkat NFAT-bla M1, carbachol, beta-lactamase ratio, 5 h; at 7.69 µM (top of the series) unless noted
Method in brief: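 Jurkat cells carrying an NFAT-driven β-lactamase reporter and co-transfected muscarinic M1 receptor were treated with compound plus carbachol (1 uM final, an EC50 level) for 5 h at 37 °C. CCF4 loading followed for 1 h at RT; 460/530 nm ratio gave %activity.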

[18] = molecular target: 3',5'-cyclic-AMP phosphodiesterase 4B (Homo sapiens) (UniProt Q07343); assay: qHTS Assay for Inhibitors of PDE-IV (AID 607; active = well fitted activation curve with a large enough effect in the main read-out, with a control signal flat, not every such curve was filed as active; also: % of control where 0% means no effect); settings: HEK293 ACTOne CNG channel cells, membrane potential fluorescence; series mostly up to 22.9 µM
Sequence of 3',5'-cyclic-AMP phosphodiesterase 4B (Homo sapiens) (Q07343 whole entry, looked up): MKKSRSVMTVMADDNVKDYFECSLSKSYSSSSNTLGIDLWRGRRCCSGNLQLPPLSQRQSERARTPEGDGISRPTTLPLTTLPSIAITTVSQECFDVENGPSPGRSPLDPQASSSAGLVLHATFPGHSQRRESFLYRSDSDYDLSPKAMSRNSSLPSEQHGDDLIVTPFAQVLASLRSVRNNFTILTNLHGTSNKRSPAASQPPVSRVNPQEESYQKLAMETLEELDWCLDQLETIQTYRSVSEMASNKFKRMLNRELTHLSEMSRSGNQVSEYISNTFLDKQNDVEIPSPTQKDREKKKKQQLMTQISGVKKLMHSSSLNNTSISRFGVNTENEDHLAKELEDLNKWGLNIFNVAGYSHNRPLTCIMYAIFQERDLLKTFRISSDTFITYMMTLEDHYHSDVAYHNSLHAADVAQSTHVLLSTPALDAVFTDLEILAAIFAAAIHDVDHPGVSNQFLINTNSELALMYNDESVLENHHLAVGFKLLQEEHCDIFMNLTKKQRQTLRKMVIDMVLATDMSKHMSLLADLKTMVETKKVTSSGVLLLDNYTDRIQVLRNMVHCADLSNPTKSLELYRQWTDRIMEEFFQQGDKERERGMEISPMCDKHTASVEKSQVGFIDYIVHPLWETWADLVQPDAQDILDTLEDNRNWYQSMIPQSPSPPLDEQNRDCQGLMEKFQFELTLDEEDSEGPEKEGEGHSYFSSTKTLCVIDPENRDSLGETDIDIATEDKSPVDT
Method in brief: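 Live HEK293 cells with a modified cyclic nucleotide-gated (CNG) channel report intracellular cAMP via membrane-potential dye fluorescence (ex 535/em 590 nm). Endogenous PDE-IV was targeted. Compounds were tested at up to 22.9 uM final; RO 20-1724 100 uM served as control.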

[19] = measured here: cell count channel max response
[20] = measured here: lipid channel max response

Structure (SMILES)	Potency [1]	activity change, negative = inhibition [2]	Potency [3]	activity, negative = inhibition [4]	Potency [5]	Potency [6]	outcome [7]	Potency [8]	Potency [9]	Potency [10]	activity change, negative = inhibition [11]	max response [11, 19]	max response [11, 20]	Potency [12]	Potency [13]	Potency [14]	Potency [15]	Potency [16]	activity change, negative = inhibition [17]	Potency [18]
Fc1ccc(Nc2ncncc2-c2ccccc2C(F)(F)F)cc1	> 11.4 µM (inactive)	-13.5% (inactive)	20 µM (active)	23.6% (inactive)	> 46 µM (inactive)	> 46 µM (inactive)	inactive	0.398 µM (active)	inactive	7.94 µM (active)	3.62% (inactive)	13%	14.7%	inactive	inactive	inactive	inactive	inactive	–	–
CN(C)c1ncc2nc(-c3cc(F)cc(F)c3)c(=O)n(C3CC3)c2n1	> 11.4 µM (inactive)	5.31% (inactive)	–	10.2% (inactive)	> 9.22 µM (inactive)	> 46 µM (inactive)	inactive	–	–	–	6.95% (inactive)	8.84%	14.6%	inactive	inactive	inactive	inactive	inactive	-6.61% (inactive)	inactive
Cn1cc(-c2nc3cncnc3n(Cc3ccc(F)cc3)c2=O)c2ccccc21	> 11.4 µM (inactive)	-19.3% (inactive)	1.26 µM (active)	-7.96% (inactive)	> 9.22 µM (inactive)	> 46 µM (inactive)	inactive	–	–	–	6.13% (inactive)	15.3%	20.1%	inactive	inactive	inactive	–	inactive	–	–
Cc1nc2cnc(N3CCOCC3)nc2n(Cc2ccc(F)cc2)c1=O	> 11.4 µM (inactive)	-3.91% (inactive)	–	4.04% (inactive)	> 9.22 µM (inactive)	> 46 µM (inactive)	inactive	–	–	–	2.61% (inactive)	13.7%	15.9%	inactive	inactive	inactive	inactive	inactive	-17.2% (inactive)	–
Cc1nc2cncnc2n(Cc2ccccc2)c1=O	> 11.4 µM (inactive)	-13.3% (inactive)	12.6 µM (active)	-15.3% (inactive)	> 9.22 µM (inactive)	> 46 µM (inactive)	inactive	–	–	0.158 µM (active)	1.73% (inactive)	12.6%	8.3%	inactive	inactive	inactive	inactive	inactive	–	–
COCCn1c(=O)cnc2cnc(OC)nc21	> 11.4 µM (inactive)	-9.59% (inactive)	–	-10.3% (inactive)	> 9.22 µM (inactive)	> 46 µM (inactive)	inactive	–	–	–	6.21% (inactive)	19.3%	24.8%	inactive	inactive	inactive	inactive	inactive	1.87% (inactive)	inactive
Clc1ccccc1-c1cncnc1NCc1cccs1	> 11.4 µM (inactive)	-10.1% (inactive)	3.98 µM (active)	-9.78% (inactive)	> 46 µM (inactive)	> 46 µM (inactive)	inactive	0.501 µM (active)	inactive	1.58 µM (active)	4.06% (inactive)	21%	23.3%	inactive	inactive	inactive	–	inactive	–	–
Cc1cnc(CNc2ncncc2-c2cccnc2)cn1	> 11.4 µM (inactive)	12.8% (inactive)	–	0.806% (inactive)	> 46 µM (inactive)	> 46 µM (inactive)	inactive	–	–	–	5.94% (inactive)	29.4%	33.4%	inactive	inactive	inactive	inactive	inactive	-0.272% (inactive)	inactive
